Assay results published in the supplement of paper PMC6992640.
± gives the standard deviation of the averaged measurements.

Key:
Assay in all cases: cell viability (% of vehicle); higher = less cytotoxic
Conditions in all cases: 10 µM; 72 h
HCI01 = test system: HCI01 (cells of a triple-negative basal-like breast cancer xenograft)
HCI03 = test system: HCI03 (cells of an ER-positive luminal breast cancer xenograft)
HCI09 = test system: HCI09 (cells of a triple-negative luminal androgen receptor type breast cancer xenograft)
HCI11 = test system: HCI11 (cells of an ER-positive luminal breast cancer xenograft)
HCI13 = test system: HCI13 (cells of an ER-positive luminal breast cancer xenograft)
HCI16 = test system: HCI16 (cells of a triple-negative basal-like breast cancer xenograft)
UCD52 = test system: UCD52 (cells of a triple-negative basal-like breast cancer xenograft)
WHIM2 = test system: WHIM2 (cells of a triple-negative basal-like breast cancer xenograft)
WHIM30 = test system: WHIM30 (cells of a triple-negative basal-like breast cancer xenograft)
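Further: PDX cells carrying CMV promoter-driven luciferase, viability read as total photon flux per second by IVIS imaging following D-luciferin, vehicle control 0.1% DMSO.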

SMILES	cell viability (HCI01)	cell viability (HCI03)	cell viability (HCI09)	cell viability (HCI11)	cell viability (HCI13)	cell viability (HCI16)	cell viability (UCD52)	cell viability (WHIM2)	cell viability (WHIM30)
CCCc1nc(C)c2c(=O)nc(-c3cc(S(=O)(=O)N4CCN(CC)CC4)ccc3OCC)[nH]n12 [Vardenafil]	98.2 ± 24	169	113 ± 14	97.3	102 ± 5.5	127	109 ± 12	97.77 ± 0.38	107 ± 1.9
CC1(C)SC2C(NC(=O)C(N)c3ccc(O)cc3)C(=O)N2C1C(=O)O (configuration not stated) [Amoxicillin]	123 ± 28	112	103 ± 4.6	112	141 ± 17	120	84.9 ± 12	138 ± 44	102 ± 10
CN(C)C(=N)N=C(N)N.Cl [Metformin HCl]	100 ± 14	123	92.5 ± 13	86.2	102 ± 6.9	117	82.2 ± 4.7	91.7 ± 3.1	136 ± 14
C=C[C@@H]1C[N@@]2CC[C@H]1C[C@@H]2[C@H](O)c1ccnc2ccc(OC)cc12 [Quinidine]	89 ± 10	135	102 ± 20	102	122 ± 8.8	123	97.9 ± 2.7	101 ± 11	101 ± 6.2
Cl.NC(N)=NC(N)=NCCc1ccccc1 [Phenformin HCl]	117 ± 7.8	114	53.2 ± 5.3	110	58.8 ± 5.4	94.6	78.7 ± 3.6	95.4 ± 15	90.3 ± 11
CCCCCCCCCCCC(CC1OC(=O)C1CCCCCC)OC(=O)C(CC(C)C)NC=O (configuration not stated) [Orlistat]	126.7 ± 0.42	122	123 ± 42	110	97.6 ± 13	81.3	76.1 ± 1	79.1 ± 21	123 ± 6.8
Nc1ccc(S(=O)(=O)Nc2ncccn2)cc1 [Sulfadiazine]	131 ± 9.1	126	158 ± 83	103	153 ± 29	101	95.5 ± 16	101 ± 21	118 ± 18
Nc1nc(=O)c2ncn(CCC(CO)CO)c2[nH]1 [Penciclovir]	115 ± 28	140	92.4 ± 6.6	95.3	84.4 ± 9.1	130	110 ± 5.5	123 ± 34	99.7 ± 8.5
O=N[O-].[Na+] [Sodium Nitrite]	104 ± 6.4	95.5	90.5 ± 4.7	91.5	55.8 ± 2.9	108	84 ± 5.8	114 ± 17	116 ± 21
CNCC(O)c1ccc(O)c(O)c1 [L-Adrenaline]	131 ± 58	137	142 ± 37	110	121 ± 32	138	112 ± 15	102 ± 7.6	162 ± 8.5
CC12CCC3c4ccc(O)cc4CC(CCCCCCCCCS(=O)CCCC(F)(F)C(F)(F)F)C3C1CCC2O (configuration not stated) [Fulvestrant]	137 ± 7.5	89.1	65.5 ± 7.2	85.6	53 ± 6.5	95.7	78.9 ± 3.8	77.5 ± 36	129 ± 12
Cc1ccccc1N1C(=O)c2cc(S(N)(=O)=O)c(Cl)cc2NC1C (configuration not stated) [Metolazone]	121 ± 18	129	98.5 ± 8.3	57.9	132 ± 16	198	107 ± 1.9	103 ± 6.2	127 ± 13
Cc1cc(C(C)(C)C)cc(C)c1CC1=NCCN1.Cl [Xylometazoline HCl]	74.9 ± 49	114	103 ± 40	89.9	136 ± 29	106	83.9 ± 1.7	110 ± 3.6	158 ± 12
O=NN(CCCl)C(=O)NC1CCCCC1 [Lomustine]	94.4 ± 38	115	93.2 ± 13	95.2	83.2 ± 8.6	146	80.2 ± 12	91.3 ± 13	125 ± 10
O=c1cc(O)c(Cl)c[nH]1 [Gimeracil]	96.4 ± 1.7	131	94 ± 19	112	123 ± 14	91	87.8 ± 3.9	102 ± 15	101 ± 17
CC1C(=O)OC2CC34C5CC(C(C)(C)C)C36C(OC(=O)C6O)OC4(C(=O)O5)C21O (configuration not stated) [Ginkgolide A]	98.9 ± 14	112	97.3 ± 6.1	96.5	114 ± 6	116	91.6 ± 10	101 ± 12	91.5 ± 9.4
CC(C)NCC(O)COc1ccc(COCCOC(C)C)cc1.O=C(O)C=CC(=O)O (configuration not stated) [Bisoprolol fumarate]	129.4 ± 0.93	129	102 ± 30	113	93.1 ± 1.1	96.1	86.1 ± 8.9	93.9 ± 16	120 ± 2.5
CCOC(=O)C(CCc1ccccc1)NC(C)C(=O)N1Cc2ccccc2CC1C(=O)O.Cl (configuration not stated) [Quinapril HCl]	61.5 ± 37	111	72.7 ± 10	94.8	104 ± 5.7	96.9	83.7 ± 5.6	95.1 ± 3.9	105 ± 14
CCc1cccc2c3c([nH]c12)C(CC)(CC(=O)O)OCC3 (configuration not stated) [Etodolac]	117 ± 23	104	98.8 ± 27	97.2	97.3 ± 8	96.8	79.2 ± 9.2	92.6 ± 19	86 ± 8.4
CCCCCCOC(=O)N=C(N)c1ccc(NCc2nc3cc(C(=O)N(CCC(=O)OCC)c4ccccn4)ccc3n2C)cc1	94.2 ± 9.6	124	105 ± 7.4	111	118 ± 7.9	107	91.9 ± 7.3	107 ± 32	116 ± 11
Cn1c(=O)cc(N2CCCC(N)C2)n(Cc2ccccc2C#N)c1=O (configuration not stated) [Alogliptin (SYR-322)]	118 ± 5.8	112	89.5 ± 8.9	112	115 ± 26	113	108.86 ± 0.059	114 ± 9.2	117 ± 6.7
CC(C)OC(=O)C(C)(C)Oc1ccc(C(=O)c2ccc(Cl)cc2)cc1 [Fenofibrate]	108 ± 18	106	93.6 ± 4.2	92.1	87.5 ± 35	135	89.1 ± 14	109 ± 1.6	137 ± 9.3

SMILES	cell viability (HCI01)	cell viability (HCI03)	cell viability (HCI09)	cell viability (HCI11)	cell viability (HCI13)	cell viability (HCI16)	cell viability (UCD52)	cell viability (WHIM2)	cell viability (WHIM30)
COc1ccccc1OCC(O)COC(N)=O (configuration not stated) [Methyocarbamol]	148 ± 10	132	144 ± 44	108	109 ± 3.5	111	104 ± 8.4	104 ± 27	134 ± 2.3
CN1CCN2c3ncccc3Cc3ccccc3C2C1 (configuration not stated) [Mirtazapine]	66.7 ± 36	149	91.4 ± 1.8	103	118 ± 26	114	86.1 ± 2.4	87.6 ± 30	138 ± 17
NC1CCCCC1N.O=C([O-])C(=O)[O-].[Pt+2] (configuration not stated) [Oxaliplatin]	97.5 ± 3.3	108	75.7 ± 30	114	89 ± 12	118	137 ± 9.3	108 ± 14	154 ± 2
CNC(=C[N+](=O)[O-])NCCSCc1csc(CN(C)C)n1 [Nizatidine]	150 ± 9.3	120	108 ± 15	92.7	96.2 ± 5.7	133	83.6 ± 12	96.6 ± 1.9	123 ± 17
CCCc1nn(C)c2c(=O)nc(-c3cc(S(=O)(=O)N4CCN(C)CC4)ccc3OCC)[nH]c12 [Sildenafil]	83.6 ± 6.4	101	82.8 ± 18	73.3	73.7 ± 3.3	103	82.8 ± 2.1	92.4 ± 1	105.82 ± 0.018
CC1=NS(=O)(=O)c2cc(Cl)ccc2N1 [Diazoxide]	92.6 ± 9.1	151	86.4 ± 17	98.1	99.6 ± 11	102	104 ± 2.7	95.9 ± 3.5	117 ± 3.8
CN(C)CCOC(C)(c1ccccc1)c1ccccn1.O=C(O)CCC(=O)O (configuration not stated) [Doxylamine Succinate]	122 ± 18	124	101 ± 14	101	90.5 ± 6.7	108	94.28 ± 0.33	97.4 ± 22	103.9 ± 0.48
O=C1CCC(N2C(=O)c3ccccc3C2=O)C(=O)N1 (configuration not stated) [Thalidomide]	144 ± 7.8	129	101 ± 4.3	103	129 ± 15	114	102 ± 4.3	103 ± 19	145 ± 15
Cc1c(-c2ccccc2)oc2c(C(=O)OCCN3CCCCC3)cccc2c1=O.Cl [Flavoxate hydrochloride]	87 ± 21	123	115.8 ± 0.74	90.9	128 ± 27	119	99.5 ± 2	88.5 ± 24	107 ± 9.2
COc1ccc2[nH]cc(CCNC(C)=O)c2c1 [Melatonin]	112 ± 10	134	106 ± 2.2	97.8	108 ± 3.3	109	127 ± 5.4	121 ± 26	158 ± 17
CC[C@H](C)[C@@H]1NC(=O)[C@H](Cc2ccc(O)cc2)NC(=O)[C@@H](N)CSSC[C@@H](C(=O)N2CCC[C@H]2C(=O)N[C@@H](CC(C)C)C(=O)NCC(N)=O)NC(=O)[C@H](CC(N)=O)NC(=O)[C@H](CCC(N)=O)NC1=O [Oxytocin]	116 ± 13	110	99.7 ± 2.2	69.2	134 ± 41	128	115 ± 1.7	126 ± 1.9	134 ± 8.1
Cc1cccc(C)c1OCC(=O)NC(Cc1ccccc1)C(O)CC(Cc1ccccc1)NC(=O)C(C(C)C)N1CCCNC1=O (configuration not stated) [Lopinavir]	83 ± 1.7	102	57.3 ± 20	88.4	93.7 ± 6.3	116	48 ± 4	73.6 ± 13	96.4 ± 16
COc1ccc2[n-]c(S(=O)Cc3ncc(C)c(OC)c3C)nc2c1.COc1ccc2[n-]c(S(=O)Cc3ncc(C)c(OC)c3C)nc2c1.[Mg+2] (configuration not stated) [Esomeprazole Magnesium]	77 ± 60	143	84.6 ± 31	92.6	165 ± 18	112	99.55 ± 0.87	94.2 ± 9.3	181 ± 29
Nc1nc(=O)c2ncn(COCCO)c2[nH]1 [Acyclovir]	103 ± 7.2	107	55.9 ± 49	113	154 ± 13	87.8	91.1 ± 11	96 ± 2.8	108 ± 19
COc1cc(C=CC(=O)N2CCN(CC(=O)N3CCCC3)CC2)cc(OC)c1OC.O=C(O)C=CC(=O)O [Cinepazide maleate]	90.6 ± 5.7	130	94.4 ± 8.9	94.4	81.9 ± 12	106	121 ± 8.9	111 ± 17	102 ± 8.3
O=C(O)CCc1nc(-c2ccccc2)c(-c2ccccc2)o1 [Oxaprozin]	121 ± 25	102	89.1 ± 2.8	106	108 ± 1.6	122	99.29 ± 0.38	101 ± 11	151 ± 17
N#Cc1ccc(C(c2ccc(C#N)cc2)n2cncn2)cc1 [Letrozole]	111 ± 7.6	99.1	98.4 ± 3.9	102	88.2 ± 5.6	99.1	126 ± 15	73.7 ± 21	126 ± 8.4
COCCOC(=O)C1=C(C)NC(C)=C(C(=O)OC(C)C)C1c1cccc([N+](=O)[O-])c1 (configuration not stated) [Nimodipine]	136 ± 0.51	107	128 ± 25	115	87.6 ± 5.7	121	114 ± 5.1	132 ± 7.9	157 ± 28
CCCN1CCCCC1C(=O)Nc1c(C)cccc1C.Cl (configuration not stated) [Ropivacaine HCl]	98.4 ± 14	128	96 ± 5.6	86	96.2 ± 3.2	121	90.97 ± 0.57	92.8 ± 8.5	97.5 ± 4.7
CC(C=CC1=C(C)CCCC1(C)C)=CC=CC(C)=CC(=O)O [Isotretinoin]	139 ± 2	109	91.69 ± 0.3	122	119 ± 3.2	105	190 ± 2.4	91.5 ± 10	142.94 ± 0.0078
CCOC(=O)C1=C[C@]2(CC)CCCN3CCc4c(n1c1ccccc41)[C@@H]32 [Vinpocetine]	107 ± 21	108	94.4 ± 14	106	88.5 ± 11	112	110 ± 9	93.4 ± 7.8	125 ± 11
